Bioassay records deposited in PubChem by National Center for Advancing Translational Sciences (NCATS).
Many of the other results were omitted from the sample, so hits are more common in it than they were.
Pf Dd2 growth: Plasmodium falciparum Dd2 growth inhibition; P. falciparum Dd2 growth, SYBR Green, 72 h; Potency, µM (series often up to 28.9 µM), without a hit: at the top dose activity, negative = inhibition, usual class: inhibitors; 120,000 compounds, 4.3% hits; active = well fitted inhibition curve with a large enough effect;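 note: plate controls were DMSO vehicle for no effect and reference drug for full effect; nearly all actives have a fitted effect of over 65% in size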
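Infected erythrocytes (Dd2, 0.3% parasitemia, 2.5% hematocrit final) are added to compound in RPMI-1640/Albumax II medium, grown 72 h at 37C in low oxygen, then lysed with saponin/Triton-X containing SYBR Green and read by fluorescence.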
* hit, by the source's call; i = inactive; [ ] = dose if it differs, or a comment. Potency is the fitted concentration of half-maximal effect.

SMILES	Pf Dd2 growth
CCC(=O)N1C[C@@H](Oc2ccccc2)C[C@H]1C(=O)N1CCOCC1	1%
CCc1nnc([C@@H]2CC(F)(F)CN2C(=O)COc2ccc(F)cc2)o1	21%
CCNc1ncc(C(=O)N[C@H](C2CCNCC2)C2CC(O)C2)cn1 (stereo not given in full)	-10%
COCC(=O)N[C@@H]1CN(C(=O)Nc2ccccc2F)CC[C@@H]1c1nc(C)no1	i[5.79 µM]
Cc1ccc2c(C(=O)N3CCCCCC3)cc(NC(=O)C3CC3)cc2n1	-17%
O=C(NCCn1cccc1-c1nc(-c2ccc3c(c2)OCO3)no1)c1ccc(F)cc1	131%
COc1ccc(Nc2cc(C(=O)NC3CCC(C)CC3)c3ccccc3n2)cc1OC (stereo not given)	18%
CN1c2cc(C(=O)Nc3ccc(C(F)(F)F)cc3)ccc2C(=O)N2CCCCCC21 (stereo not given)	11µM*
COc1cc(OC)cc(C(=O)N2CCN(c3cc(-c4ccc(Cl)cc4)[nH]n3)CC2)c1	-14%
CC(C)S(=O)(=O)NCC(=O)N1CCCCCNC(=O)CC1c1ccccc1 (stereo not given)	-10%
COc1ccccc1-c1cnc(Nc2ccc(CN3CCN(C)CC3)cc2)c2c1CCO2	7.1µM*
Cc1nn2c(c1-c1ccccc1Oc1ccccc1)N(C(=O)C1CCC1)CCC2	-2%[44.1 µM]
CC(C)NC(=O)c1ccc(Cn2ccn3nc4c(c3c2=O)CCCC4)cc1	-4%
Cc1nc2c(c(-c3ccc(O)cc3)n1)CN(Cc1ccc(C(F)(F)F)cc1)CCC2	0.89µM*
CCc1ccccc1OCC(=O)c1ccc2c(c1)N(CC(=O)Nc1ccc(F)cc1)C(=O)CO2	i
CCC1=NOC(Cn2c(=O)n(CCc3ccccn3)c3ncc(C(=O)O)cc32)C1 (stereo not given)	-18%
O=C(NCCCc1nc2ccc(F)cc2[nH]1)C1NCCc2[nH]cnc21 (stereo not given)	-7%
COCC(=O)N[C@H](C)c1c(-c2ccc(F)cc2)noc1C(=O)O	11%[44.1 µM]
COc1ccc(C)cc1NC(=O)N1CCC(CN2CCC(C)CC2)CC1	2%
Cc1ccn2c(Nc3c(C)cccc3C)c(-c3ccsc3)nc2c1	11µM*
COCCN1C(=O)[C@@H]2C[C@@H](CN2Cc2ccc(C#N)cc2)Oc2ccccc21	-11%[44.1 µM]
Fc1ccc(Nc2nc(-c3ccccc3)no2)cc1	i
CCn1c2ccccc2c2cc(CN3CCN(Cc4ccccc4F)CC3)ccc21	i
Cc1ccc(NC(=O)N2C[C@@H](Oc3cccnc3)C[C@H]2C(=O)N2CCOCC2)cc1C	14%
CN1CCN(Cc2nc(C3(O)CCN(Cc4ccccc4)CC3)cs2)CC1	i
SMILES	Pf Dd2 growth
CC(C)CCN1CCn2c(nn(-c3ccc(F)cc3F)c2=O)C1	-18%[44.1 µM]
CS(=O)(=O)N(C1CC1)C1CCOC2(CCN(C(=O)CCc3ccccc3)CC2)C1 (stereo not given)	i
COc1ccc(-c2[nH]ncc2C(=O)NC2CCCc3c2[nH]c2ccccc32)cc1 (stereo not given)	-19%
COCC1CCN(c2ccc(-c3nc(-c4ccccc4C)no3)cn2)C1 (stereo not given)	-6%
O=C(Nc1cccc(-c2nnc3n2CCCC3)c1)c1ccccn1	i
CC(=O)N1CCC(n2c(C)cnc2C2CC2)CC1	6%
Cc1cccc(NC(=O)N2C[C@@H](F)C[C@H]2C(=O)N2CCc3ccccc3C2)c1C	7.9µM*
Cc1ccc(N2CCC(NC(=O)c3ccc(F)cc3Cl)C2=O)cc1C (stereo not given)	10%
COCC(=O)N1CC2(Cc3ccccc3N([S+](C)(=O)[O-])C2)C1	8%[44.1 µM]
COc1ccc(-c2cc(-c3ccncc3)cn3cncc23)cc1	10µM*
CCOc1ccc(C(=O)c2cn(CC(=O)Nc3ccc(OC)cc3)c3cc4c(cc3c2=O)OCCO4)cc1	25%
COc1ccc(OC)c(CNCc2c(C(=O)O)n(Cc3ccccc3)c3cc(OC)ccc23)c1	i
O=C(O)CCCNc1cc(N2CCN(C3CCCCC3)CC2)c2noc3c2c1C(=O)c1ccccc1-3	11µM*
COc1ccc(Cl)cc1NC(=O)N(C)CC1CCOCC1	-25%
COc1ccc(Cl)cc1-c1ccc2c(n1)CN(CCOc1ccccc1)C(=O)CO2	i
CCN1c2cc(C(=O)NCc3ccc(Br)cc3)ccc2C(=O)N2CCCCC21 (stereo not given)	i
O=C(OCC1CCCO1)c1ccc2c(c1)N(Cc1cccc(F)c1)C(=O)c1ccccc1S2(=O)=O (stereo not given)	3%
O=C(NC1CCN(C(=O)N2CC3CC(C2)[C@H]2CCCC(=O)N2C3)CC1)c1ccoc1 (stereo not given in full)	i
O=c1n(-c2ccc(Cl)cc2)nc2n1CCN(Cc1cccnc1)C2	-21%
Cc1cccc(C)c1-n1ncc(C(=O)NCCN2CCN(C)CC2)c1C1CCN(C(=O)OC(C)(C)C)CC1	-24%
